Reference: article PMC4552634, “A New Set of Chemical Starting Points with Plasmodium falciparum Transmission-Blocking Potential for Antimalarial Drug Discovery” (PLoS ONE, 2015)
Among all 13,000 compounds or so, about 3,200 (25%) showed an effect of 50% or more. The list shows a part of the results.

Tested on: P. falciparum stage V gametocytes
Set-up: BacTiter-Glo ATP luminescence viability of purified stage V gametocytes in 384-well plates, per cent inhibition versus DMSO
Conditions: 48 h, 5 µM; inhibitor

Row | SMILES | % Inhibition
1 | O=C(C=Cc1ccc(Cl)c(Cl)c1)NCCCCCN1CCC(CCCNS(=O)(=O)c2ccc(F)cc2)CC1 [TCMDC-139589] | 110.7%
2 | Cc1nc(N)nc(N)c1OCc1ccc(Cl)c(Cl)c1 [TCMDC-131718] | -2.553%
3 | O=C(Cc1ccc(-c2ccccc2)cc1)N[C@H]1CCN(Cc2ccc(OCCCN3CCCCC3)cc2)C1 [TCMDC-141776] | 70.4%
4 | Cc1cc(C)c2c(c1)C(=NO)CCN2 [TCMDC-140382] | -79.12%
5 | O=C(NCCCCCN1CCC(c2c[nH]c3ccccc23)CC1)Nc1ccc(I)cc1 [TCMDC-139165] | -24.33%
6 | N#CCCN1CCN(Cc2cccc(-c3ccc(-c4nc5ccccc5[nH]4)s3)c2)CC1.O=C(O)C(F)(F)F [TCMDC-133871] | -9.564%
7 | Cc1cccc2nc(-c3ccc(-c4cccc(NC(=O)c5cncn5C)c4)s3)[nH]c12 [TCMDC-137068] | 78.66%
8 | Cc1ccc(C2CC(=O)CC(c3ccccn3)C2[N+](=O)[O-])cc1 (stereo not drawn) [TCMDC-139131] | 6.685%
9 | Cc1cc(NC(=O)N=C(N)N)ccc1Cl [TCMDC-137470] | 23.53%
10 | CCc1ccc(NC(=O)c2ccc(CN3CCCN(Cc4cccc(C)c4)CC3)cc2)cc1 [TCMDC-136440] | -10.99%
11 | CN1CCN(c2cc(-c3cccnc3)nc(-c3ccncc3)n2)CC1 [TCMDC-125593] | 52.46%
12 | CC(C)C[C@H](Nc1ccnc(NCC2CCCCC2)n1)C(=O)NCCc1ccccc1 [TCMDC-134713] | -30.95%
13 | CCc1ccccc1N1CCN(CCCC(=O)c2ccc(NC(=O)c3cc(Cl)cc(Cl)c3)cc2)CC1 [TCMDC-138229] | -19.19%
14 | c1ccc(CN2CCC(NCc3ccc(-c4ccc(CNC5CCCC5)cc4)cc3)CC2)cc1 [TCMDC-140492] | 108.5%
15 | CC(C)(C)OC(=O)N1CCC(C2CCN(C(=O)OC(C)(C)C)CC2)CC1 [TCMDC-132002] | 7.482%
16 | COc1ccc(Nc2nccc(N3CCC(NC(=O)C(C)c4ccc(Cl)cc4)CC3)n2)cc1 (stereo not shown) [TCMDC-133633] | 29.63%
17 | CN1CC[C@@H](Oc2cc(C(=O)NCc3ccc(Cl)c(Cl)c3)ccc2C(F)(F)F)C1 [TCMDC-136228] | 28.38%
18 | CC(=O)N1Cc2ccccc2C1=O [TCMDC-131706] | 7.417%
19 | O=C(NC1CCC(CN2CCC(c3c[nH]c4ccccc34)CC2)CC1)c1cc(-c2ccccc2Cl)oc1C(F)(F)F (stereo not drawn) [TCMDC-140358] | 4.446%
20 | O=C(Nc1ccc(Cl)c(C(F)(F)F)c1)c1ccc(C(=O)Nc2ccc(Cl)c(C(F)(F)F)c2)cc1 [TCMDC-125581] | -42.79%
21 | CC(C)c1ccc(CN2CCCCC(NC(=O)c3cc(-c4ccccc4F)cs3)C2)cc1 (stereo not shown) [TCMDC-134462] | -8.212%
22 | NC(N)=NN=Cc1ccccc1OCc1ccccc1Cl [TCMDC-124250] | 59.45%
23 | Cc1cc(N[C@@H](Cc2ccccc2)C(=O)NCc2cccs2)nc(NCCOc2ccccc2)n1 [TCMDC-134758] | 28.84%
24 | N#Cc1cccc(C(=O)Nc2cccc(-c3ccc(CN4CCCC4)cc3)c2)c1 [TCMDC-132650] | 24.3%

Row | SMILES | % Inhibition
25 | O=C(Nc1ccc(Cl)cc1)c1ccc(CN2CCCN(Cc3ccc(F)cc3)CC2)cc1 [TCMDC-136408] | 63.43%
26 | COc1ccc(Nc2nc(NCc3ccco3)c3ccccc3n2)cc1.Cl [TCMDC-124562] | 32.58%
27 | COc1cc(Br)c(S(=O)(=O)n2cc(CN3CCC(N)CC3)c3cc(Cl)ccc32)cc1OC [TCMDC-136384] | 95.22%
28 | Cc1cc(NN=Cc2ccccn2)c2cc(F)ccc2n1 [TCMDC-142020] | 16.37%
29 | NOCCCCOc1ccc(Br)cc1 [TCMDC-131760] | 15.82%
30 | NCc1ccc(CNCc2ccc(-c3ccc(-c4nc5cc(C(F)(F)F)ccc5[nH]4)s3)cc2)cc1.O=C(O)C(F)(F)F [TCMDC-132814] | 75.71%
31 | CC(=O)Nc1csc(-c2cnc(/C=C(\C)C[C@@H]3OC[C@H](C[C@@H]4O[C@H]4[C@@H](C)[C@H](C)O)[C@@H](O)[C@H]3O)o2)c1 [TCMDC-131575] | 0.669%
32 | Nc1nc2c(c(=O)[nH]1)CN(S(=O)(=O)c1ccc(C(=O)N[C@@H](CCC(=O)O)C(=O)O)cc1)CC2 [TCMDC-137681] | -6.076%
33 | CC(C)(C)c1ccc(C(=O)Nc2cccc(Nc3c(C(=O)NCc4cccc(C(F)(F)F)c4)cnc4c(O)cccc34)c2)cc1.O=C(O)C(F)(F)F [TCMDC-139610] | 57.39%
34 | c1ccn2c(Sc3ncnc4sccc34)ncc2c1 [TCMDC-124602] | 29.96%
35 | CCN(CC)c1ccccc1CNC(=O)c1cc(Cl)c(N)cc1OC [TCMDC-131416] | 17.92%
36 | Cc1cccc(NC(=O)Nc2cccc(-c3ccc(-c4nc5ccc(C(F)(F)F)cc5[nH]4)cc3)c2)c1 [TCMDC-133305] | 4.928%
37 | Cc1noc(C)c1-c1ccc2c(Nc3ccccc3C(C)(C)C)c(C(=O)NCc3ccc(OC(C)C)cc3)cnc2c1.Cl [TCMDC-136370] | -53.99%
38 | O=C(NC1CC1)c1cnc(N2CCC(Cc3ccccc3)CC2)c(Cl)c1 [TCMDC-134606] | 6.713%
39 | CC1CN(c2ccc3[nH]cc(Sc4ccc(-c5cccs5)cc4)c3c2)CC(C)N1 (stereo not shown) [TCMDC-136644] | -55.49%
40 | COc1ccc2nccc([C@@H](O)CN3CCC(NCc4cc5c(cc4F)SCC(=O)N5)CC3)c2n1 [TCMDC-141432] | 52.03%
41 | O=C(Nc1ccc(F)cc1)NC1CCN(c2ccnc3cc(Cl)ccc23)C1 (stereo not shown) [TCMDC-133407] | -45.03%
42 | CC1CCCN(S(=O)(=O)c2ccc(NC(=O)c3cc(-c4ccccc4O)n[nH]3)cc2)C1 (stereo not drawn) [TCMDC-125194] | -32.46%
43 | Cc1cc(F)ccc1-c1nc(N(C)CCN(C)C(=O)N(C)c2ccccc2)nc2c1ccc(=O)n2-c1c(F)cccc1F [TCMDC-141720] | 17.64%
44 | O=[N+]([O-])c1cccc(-n2nc(NCc3ccc(Cl)cc3)nc2-c2ccc(F)c(C(F)(F)F)c2)c1 [TCMDC-133541] | 77.17%
45 | CC(=O)c1cccc(S(=O)(=O)NCCCNc2nc3cc(C)cc(C)c3cc2C#N)c1 [TCMDC-123734] | 8.065%
46 | N#Cc1cccc(C(=O)Nc2cccc(-c3ccc(CN4CCC(O)CC4)cc3)c2)c1 [TCMDC-132652] | -17.85%
47 | COc1ccc(CCN(C)CCCCNC(=O)c2ccc(NC(=O)c3ccc(Cl)cc3)cc2)c(OC)c1 [TCMDC-138506] | 49.32%
48 | CC1(C)N=C(N)N=C(N)N1OCc1cccc2c1ccc1ccccc12 [TCMDC-131327] | 39.55%

Row | SMILES | % Inhibition
49 | CCNc1cc(C(=O)N[C@@H](Cc2ccoc2)[C@H](O)CNC(C)CCCC(C)C)cc(N2CCCCS2(=O)=O)c1 (stereo partly drawn) [TCMDC-135411] | 37.57%
50 | c1ccc(-c2cc(NCCCn3ccnc3)nc(-c3cccnc3)n2)cc1 [TCMDC-125422] | 8.996%
51 | COc1ccc(C2CC(c3cccs3)=NN2C(=O)CNc2ccccc2F)cc1OC (stereo not shown) [TCMDC-123552] | -9.982%
52 | O=[N+]([O-])c1cccc(C(Nc2ccccn2)c2ccc3cccnc3c2O)c1 (stereo not drawn) [TCMDC-125725] | 107%
53 | CC1SC(=S)NC1C(=O)O (stereo not shown) [TCMDC-131380] | 9.711%
54 | N=C1NC(=N)N(OCCCCCCON2C(=N)NC(=N)NC2C=Cc2ccccc2)C(C=Cc2ccccc2)N1 (stereo not drawn) [TCMDC-131602] | -13.97%
55 | COc1ccc(CNc2ncc(-c3ccsc3)c(-c3nccs3)n2)cc1OC [TCMDC-125369] | 23.78%
56 | Cn1c(Sc2ncnc3sccc23)nc2ccccc21 [TCMDC-124514] | 74.1%
57 | O=C(O)C(F)(F)F.OC1CCCN(Cc2cccc(-c3ccc(-c4nc5cc(F)ccc5[nH]4)cc3)c2)C1 (stereo not drawn) [TCMDC-133820] | 3.122%
58 | Cc1cc(=O)c(-c2ccc(Sc3ccc(Cl)cc3)cc2)c(C)[nH]1 [TCMDC-137403] | 33.38%
59 | COc1cc2nc(NCCc3ccccc3)nc(NC(C)c3ccccc3)c2cc1OC (stereo not shown) [TCMDC-135384] | 51.56%
60 | CCOC(=O)c1ccc(NC(=O)N(Cc2ccc(-c3cccc(CN4CCNCC4)c3)cc2)C2CCN(Cc3ccccc3)CC2)cc1 [TCMDC-139636] | 111.5%
61 | CCC(C)CN1CCC(N(C)c2cc(NC(=O)c3ccc(F)cc3)ccn2)CC1 (stereo not drawn) [TCMDC-134951] | 19.56%
62 | CCCCCCN1CCCN(Cc2ccc(C(=O)Nc3ccc(C(C)C)cc3)cc2)CC1 [TCMDC-136423] | 90.22%
63 | CC(Oc1ccc(Cl)cc1)C(=O)NCCC1CCN(CCCCCNC(=O)/C=C/c2ccc(Cl)c(Cl)c2)CC1 (stereo not shown) [TCMDC-140003] | 96.79%
64 | CCN(CC)CCCC(C)Nc1cc(C=Cc2ccccc2Cl)nc2cc(Cl)ccc12 (stereo not shown) [TCMDC-124294] | 59.52%
65 | COc1cc(NC(=O)/C=C/c2ccccc2OC(F)(F)F)cc(OCCN2CCCCC2)c1 [TCMDC-140931] | -34.24%
66 | Cc1nc(-c2ccccc2)nc(N2CCN(C(=O)c3ccco3)CC2)c1Cc1ccccc1F [TCMDC-124778] | -3.417%
67 | COc1cccc(CN2CCN(C(c3ccccc3)c3ccccc3)CC2)c1O [TCMDC-125556] | -14.13%
68 | CC(C)Cc1ccc(N2CCN(CCCCNC(=O)c3ccc(NC(=O)c4cc(C(F)(F)F)cc(C(F)(F)F)c4)cc3)CC2)cc1 [TCMDC-138252] | 6.749%
69 | O=C(Nc1cc(F)c(F)c(-c2cccnc2)c1)N1CCc2cc(Cl)c(Cl)cc21 [TCMDC-139065] | 25.18%
70 | CN(C)CCOc1ccc(-c2cc(-c3ccnc(N)n3)c(-c3ccc(Cl)c(O)c3)o2)cc1 [TCMDC-141338] | -4.532%
